An excerpt weighted towards active compounds, which were near 10% of everything screened.
Insulin prom inh: inhibitors of insulin promoter-driven GFP, primary screen, imaging, TRM-6 cells (human fetal islet line), eGFP reporter, cell count. reporter expression induced with tamoxifen. inhibition, % at 2 µM. hit rate 0.9% among 130,000;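 active = inhibition above the mean plus 3 SD, with well images judged a real hit on visual review, cut at about 60% in these data, passing the limit was not always enough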
ROMK primary: ROMK potassium channel modulators, primary screen, cell-based, thallium flux, MLSMR library; ATP-sensitive inward rectifier potassium channel 1 (Homo sapiens), P48048; Tet-inducible ROMK, thallium flux fluorescence; actives lie on both sides; B-score at 10 µM; hit rate 2% among 130,000; AID 1918, 2009;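 active = signal ratio slope over the read window, or its plate-corrected B-score, at least 3 SD from the plate mean, either direction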;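 also: B-score of the F/F0 ratio slope over 7 to 12 s after thallium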
L major viab: Leishmania major promastigote growth inhibition, primary screen; Leishmania major promastigotes, resazurin fluorescence viability; inhibition, % at 10 µM; hit rate 9% among 200,000; AID 1063, 2008; in the data active = inhibition above about 50%;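 also: promastigotes grown with compound for 44 hours at 28 °C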
PTEN del growth: growth suppression of PTEN-null HCT116, primary screen, cell-based, CellTiter-Glo; HCT116 PTEN-null viability, 60 h; hits give low values; viability, % at 10 µM; hit rate 1.2% among 140,000;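 active = viability at or below a set limit, 4 SD under the median of all tested compounds, cut at about 3.7% in these data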;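 also: PTEN knockout HCT116 line with beta catenin targeted HCT116 as companion control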
p97 inhibitor: inhibitors of human p97 ATPase, primary screen, biochemical. Transitional endoplasmic reticulum ATPase (Homo sapiens), P55072. recombinant p97 ATPase, Kinase-Glo ATP luminescence, 3 h. inhibition, % at 8 µM. hit rate 0.42% among 220,000. AID 1481, 2009; in the data active = inhibition above about 15%;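 also: 0% = DMSO vehicle and 100% = wells lacking enzyme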
Target sequence (P55072 whole entry, looked up): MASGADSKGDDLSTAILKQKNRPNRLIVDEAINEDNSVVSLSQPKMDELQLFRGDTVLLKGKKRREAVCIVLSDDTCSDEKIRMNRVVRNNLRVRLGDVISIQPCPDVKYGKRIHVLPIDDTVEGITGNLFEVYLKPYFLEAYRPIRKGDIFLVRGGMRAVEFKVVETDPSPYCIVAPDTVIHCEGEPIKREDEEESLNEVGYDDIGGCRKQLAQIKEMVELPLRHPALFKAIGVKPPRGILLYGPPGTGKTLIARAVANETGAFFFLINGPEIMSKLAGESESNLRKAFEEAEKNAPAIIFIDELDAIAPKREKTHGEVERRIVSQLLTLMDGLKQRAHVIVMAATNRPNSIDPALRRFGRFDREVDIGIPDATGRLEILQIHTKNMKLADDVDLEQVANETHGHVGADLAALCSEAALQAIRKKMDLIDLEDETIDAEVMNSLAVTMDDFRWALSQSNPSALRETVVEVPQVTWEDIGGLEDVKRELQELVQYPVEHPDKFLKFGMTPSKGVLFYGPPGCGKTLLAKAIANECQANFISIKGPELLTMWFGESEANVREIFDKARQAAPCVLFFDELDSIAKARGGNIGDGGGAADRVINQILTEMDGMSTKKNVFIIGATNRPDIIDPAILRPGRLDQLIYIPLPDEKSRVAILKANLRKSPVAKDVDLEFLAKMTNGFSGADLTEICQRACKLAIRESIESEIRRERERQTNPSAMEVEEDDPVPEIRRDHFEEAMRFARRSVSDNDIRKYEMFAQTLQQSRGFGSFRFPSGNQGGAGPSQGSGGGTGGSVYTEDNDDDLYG
bCat KO growth: primary screen for growth suppressors in beta-catenin knockout HCT116 cells (colon tumor, human) | HCT116 beta-catenin knockout viability, CellTiter-Glo, 60 h; hits give low values | viability, % at 10 µM | hit rate 1.5% among 140,000 | AID 818, 2007;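 active = viability at or under a set limit, the compound median less 4 SD, cut at about 6% in these data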;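 also: 0% = Hyamine 1622 control at 20 µM and 100% = untreated cell control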
* = called active by the depositor.

For COc1ccc(C(=O)Nc2cccc(C(=O)NCc3ccccc3)c2)cc1 the results were ROMK primary -0.53, L major viab 2 and p97 inhibitor 3.
COc1ccc(-n2cc(CNC3CCN(C)CC3)c(-c3cccc(F)c3)n2)cc1 was read as ROMK primary -1.9, L major viab 100* and p97 inhibitor 0.
Cc1ccc(CSCC(=O)Nc2c(C)n(C)n(-c3ccccc3)c2=O)cc1 was read as Insulin prom inh 13, ROMK primary -0.0084, L major viab 61*, PTEN del growth 91, p97 inhibitor 4 and bCat KO growth 99.
For COC(=O)c1ccc(CN2C(=O)NC(CC(C)C)C2=O)cc1 (stereo unspecified) the results were ROMK primary 0.42, L major viab 2 and p97 inhibitor -2.
`CCCCSC(=S)NC1CCS(=O)(=O)C1` (stereo unspecified) gave Insulin prom inh -7, ROMK primary 0.93, L major viab 95*, PTEN del growth 70, p97 inhibitor 5 and bCat KO growth 76.
Screening CCOc1ccc2nc(N/C(N)=N/C(=S)Nc3cccc(OC)c3)nc(C)c2c1 returned p97 inhibitor 4.
CCC(C)(C)C1CCC(=NNC(=S)Nc2ccccc2)CC1 (stereo unspecified) was read as ROMK primary 1.7, L major viab 1 and p97 inhibitor -5.
Cc1ccccc1Nc1c(-c2ccncc2)nc2ccc(Br)cn12 was read as Insulin prom inh 0, ROMK primary -2.3, L major viab 96*, PTEN del growth 47, p97 inhibitor 0 and bCat KO growth 58.
`CCOC(=O)CSc1nc2ccccc2c(=O)n1C1CCCC1` gave Insulin prom inh 33, ROMK primary -0.92, L major viab -4, PTEN del growth 102, p97 inhibitor 4 and bCat KO growth 92.
For COC(=O)c1cc(=O)cc(C(=O)OC)o1 the results were Insulin prom inh 0, L major viab -5, PTEN del growth 94, p97 inhibitor 3 and bCat KO growth 100.
`COc1ccc(-c2nc3oc4cc(OC)ccc4c(=O)c3c(=O)n2Cc2ccco2)cc1` gave Insulin prom inh 0, ROMK primary 0.86, L major viab 73*, PTEN del growth 80, p97 inhibitor 9 and bCat KO growth 87.
COC(=O)C(CCSC)NC(=O)c1cc2c(n(-c3ccc(C)cc3)c1=O)CCCC2=O (stereo unspecified) was read as Insulin prom inh 44, ROMK primary 0.94, L major viab 48 and p97 inhibitor 1.
Screening O=C(/C=C/c1c(Cl)cccc1Cl)Nc1ccncc1 returned Insulin prom inh -5, ROMK primary -0.037, L major viab 98*, PTEN del growth 54, p97 inhibitor -3 and bCat KO growth 42.
`Cc1cc(Nc2ccccc2)nn1C(=O)c1ccc(Br)cc1` gave Insulin prom inh 13, ROMK primary -0.32, L major viab -2, PTEN del growth 102, p97 inhibitor -1 and bCat KO growth 99.
Screening O=C(NC1CC1)C1CCN(C2CCN(C(=O)/C=C/c3ccc(F)cc3)CC2)CC1 returned L major viab 66* and p97 inhibitor 1.
`COc1ccc(-c2nc3n(c2C)CCC3)cc1` gave p97 inhibitor 1.
`O=S(=O)(Nc1ccc(Cc2ccncc2)cc1)c1ccc(Cl)c(Cl)c1` gave Insulin prom inh -24, L major viab 74*, PTEN del growth 67, p97 inhibitor 1 and bCat KO growth 61.
For CN(C)CCC=C1c2ccccc2CCc2ccccc21 the results were Insulin prom inh -24, L major viab 88*, PTEN del growth 63, p97 inhibitor -5 and bCat KO growth 72.
For Cc1nc(Nc2nc(=O)c3ccccc3n2C)nc2c(C)cccc12 the results were Insulin prom inh 37, L major viab -1 and p97 inhibitor 0.
Screening O=c1[nH]cc(COCc2ccccc2)c(=O)[nH]1 returned Insulin prom inh 60, L major viab -6, PTEN del growth 4, p97 inhibitor 3 and bCat KO growth 2.6*.
c1ccc(-c2cccc(-c3ccccn3)n2)nc1 was read as ROMK primary 0.81, L major viab 100*, PTEN del growth 17, p97 inhibitor 1 and bCat KO growth 15.
For COc1ccc(C(C(=O)NC2CCCCC2)N(C(=O)CCl)c2ccc(C)cc2)cc1 (stereo unspecified) the results were Insulin prom inh inactive, ROMK primary 0.39, L major viab 91*, PTEN del growth 2.2*, p97 inhibitor 2 and bCat KO growth 5.0*.
`Nc1nc2ccccc2n1/N=C/c1ccc([N+](=O)[O-])s1` gave Insulin prom inh -43, ROMK primary 0.63, L major viab 100*, PTEN del growth 2.6*, p97 inhibitor 6 and bCat KO growth 3.5*.
COc1ccc(CN2CCN(C)CC2)cc1OCc1ccccc1 was read as Insulin prom inh 0, ROMK primary 0.22, L major viab 23, PTEN del growth 91, p97 inhibitor 8 and bCat KO growth 92.
Screening O=C1/C(=C/c2cccnc2)SC(=S)N1N1CCOCC1 returned p97 inhibitor -2.
CCCCN(CCCC)S(=O)(=O)c1ccc(C(=O)Nc2nnc(COC)o2)cc1 was read as Insulin prom inh -55, L major viab -7, PTEN del growth 15, p97 inhibitor 3 and bCat KO growth 13.
Clc1ccccc1OCCN1CCCCC1 was read as Insulin prom inh 9, L major viab 88*, PTEN del growth 91, p97 inhibitor 5 and bCat KO growth 110.
Cc1ccc(-c2c[n+](CC(=O)c3cccs3)c3n2CCC3)cc1 was read as ROMK primary 0.9 and p97 inhibitor 4.
`CC(C)c1ccc(CN(C)CC(O)c2ccccc2)cc1` (stereo unspecified) gave ROMK primary -1.7, L major viab 75* and p97 inhibitor 1.
COC(=O)c1[nH]c2cccc(OC)c2c1NC(=O)CCN1CCSCC1 was read as p97 inhibitor 3.
`S=C(Nc1ccc(Br)cc1)N1CCn2cccc2C1c1cccnc1` (stereo unspecified) gave Insulin prom inh -33, ROMK primary -0.057, L major viab 96* and p97 inhibitor 11.
For COc1ccccc1NC(=O)c1sc(NC(=O)c2ccco2)c(C#N)c1C the results were Insulin prom inh 93*, L major viab 1, PTEN del growth 76, p97 inhibitor 5 and bCat KO growth 91.
Screening CN1CCN(S(=O)(=O)c2cccc(S(=O)(=O)c3ccc(Cl)cc3)c2)CC1 returned Insulin prom inh 8, L major viab -2, PTEN del growth 95, p97 inhibitor 1 and bCat KO growth 87.
